# Shown are actives, neighbours in structure and some others; about 12% of the full set was active somewhere.
# Sfp inh: blocks B. subtilis Sfp PPTase activity. hit rate 3.5% among 310,000. Potency, µM, without a hit: largest response in the series, negative = inhibition, actives largely listed as inhibitors. Biochemical Sfp PPTase activity, qHTS. AID 1490;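 note: the enzyme is Sfp with the accession as filed and its product quenches rhodamine fluorescence; 0% = enzyme reaction without inhibitor and -100% = no enzyme wells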
#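 Fluorescence-quenching assay: 15 nM Sfp-PPTase preincubated 15 min at room temperature with compound, then 5 uM rhodamine-CoA and 12.5 uM BHQ-2-labelled YbbR peptide added. Fluorescence (ex 525/em 598 nm) read at start and after 30 min; difference gives rate.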
# G9a inh: G9a (human) methyltransferase inhibition. hit rate 8.8% among 350,000. Q96KQ7. Potency, µM (highest dose often 102 µM), for inactives: at the top dose activity, negative = inhibition, actives largely listed as inhibitors. AID 504332. G9a H3K9 monomethylation, AlphaScreen, 2 h; note: % is set by controls: 0 for no effect and ±100 for the full control effect; nearly all actives have a fitted effect of over 75% in size
#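 Compounds were preincubated with 20 nM G9a for 15 min, after which biotinylated H3K9 peptide (500 nM) and SAM (20 uM) started a 2 h room-temperature reaction. Monomethylated product was quantified by antibody-based AlphaScreen chemiluminescence.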
# PLK1 PBD block: blocks phosphopeptide binding to human PLK1 polo-box domain; Potency, µM, for the others: max response, negative = inhibition, actives largely listed as inhibitors; hit rate 2.8% among 360,000; AID 720504; Plk1 PBD binding of FITC phosphopeptide, fluorescence polarization; P53350; note: series mostly up to about 57 µM; % is set by controls: 0 for no effect and ±100 for the full control effect; nearly all actives have a fitted effect of over 65% in size
# HP1b binding inh: inhibitors of HP1-beta chromodomain binding to methylated histone tails; AID 540317; Potency, µM (series often up to 114 µM), inactives show at the highest dose activity change, negative = inhibition, most hits filed as inhibitors; P83916; AlphaScreen HP1-beta / biotin-H3K9me3 peptide binding; hit rate 0.56% among 390,000; note: nearly all actives have a fitted effect of over 70% in size
#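 Compound inhibition of the preformed complex between 50 nM HP1-beta and 50 nM biotinylated H3K9me3 peptide was read by AlphaScreen. Buffer was PBS pH 7.4 with 0.01% Tween-20. Incubations ran 30 min at room temperature, with 10 ug/mL donor/acceptor beads.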
# JMJD2A Tudor: inhibitors of human JMJD2A Tudor domain. Potency, µM (doses to about 114 µM), for the others: at the highest dose activity change, negative = inhibition, usual class: inhibitors. O75164. AlphaScreen JMJD2A-Tudor / H3K4me3 peptide binding. hit rate 4.4% among 390,000; note: % is set by controls: 0 for no effect and ±100 for the full control effect; nearly all actives have a fitted effect of over 50% in size
# Target sequence (O75164 whole entry, looked up, the tested form may be a part): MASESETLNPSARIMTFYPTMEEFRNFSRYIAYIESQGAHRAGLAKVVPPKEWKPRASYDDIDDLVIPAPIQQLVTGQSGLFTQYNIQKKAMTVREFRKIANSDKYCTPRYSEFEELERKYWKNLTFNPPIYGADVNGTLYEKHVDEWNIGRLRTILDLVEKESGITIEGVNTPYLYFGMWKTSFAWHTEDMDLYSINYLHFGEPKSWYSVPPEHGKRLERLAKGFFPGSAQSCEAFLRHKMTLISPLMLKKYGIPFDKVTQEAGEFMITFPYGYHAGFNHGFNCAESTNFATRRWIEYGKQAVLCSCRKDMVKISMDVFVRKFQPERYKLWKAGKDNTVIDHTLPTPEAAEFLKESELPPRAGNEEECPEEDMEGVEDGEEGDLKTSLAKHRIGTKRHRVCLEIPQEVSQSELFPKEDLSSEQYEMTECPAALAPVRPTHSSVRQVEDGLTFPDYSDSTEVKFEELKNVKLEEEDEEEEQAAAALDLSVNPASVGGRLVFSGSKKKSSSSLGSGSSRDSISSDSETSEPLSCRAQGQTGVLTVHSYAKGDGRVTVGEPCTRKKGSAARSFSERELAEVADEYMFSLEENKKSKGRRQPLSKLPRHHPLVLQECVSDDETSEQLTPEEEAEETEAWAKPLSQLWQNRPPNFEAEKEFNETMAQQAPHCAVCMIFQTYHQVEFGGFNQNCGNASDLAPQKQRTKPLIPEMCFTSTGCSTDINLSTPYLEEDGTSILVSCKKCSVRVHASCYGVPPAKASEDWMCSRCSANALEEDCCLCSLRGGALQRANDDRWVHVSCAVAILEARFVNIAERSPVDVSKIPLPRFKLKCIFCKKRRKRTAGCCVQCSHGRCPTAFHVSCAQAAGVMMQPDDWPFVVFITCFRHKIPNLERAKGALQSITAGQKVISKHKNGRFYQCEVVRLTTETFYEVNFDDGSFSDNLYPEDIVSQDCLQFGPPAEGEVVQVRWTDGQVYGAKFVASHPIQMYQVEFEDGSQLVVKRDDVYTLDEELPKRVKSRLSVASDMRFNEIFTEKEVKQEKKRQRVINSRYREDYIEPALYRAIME
# BAZ2B block: blocks human BAZ2B; AlphaScreen BAZ2B-H3K14Ac peptide displacement; Potency, µM (titrated, usually from 114 µM), without a hit: at the top dose activity change, negative = inhibition, usual class: inhibitors; hit rate 4.4% among 360,000; note: % is set by controls: 0 for no effect and ±100 for the full control effect; nearly all actives have a fitted effect of over 60% in size
#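 BAZ2B (50 nM) with biotin-H3(5-23)K14Ac peptide (50 nM) in PBS pH 7.4, 0.01% Tween-20, preformed 30 min, then compound 30 min at room temperature; top concentration 110uM. AlphaScreen streptavidin donor/nickel chelate acceptor beads (10 ug/mL final), 20 min dark, signal read.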
# An asterisk follows results filed as active; u = inconclusive; x = not tested or not shown; [ ] = dose if it differs, or a comment. Calls come from the whole dose curve; as a rule, active = well fitted curve in the direction sought with a large enough effect; inconclusive = small, poorly fitted or top-dose-only effect, or another doubt; inactive = no such curve, though single readings can be large; an effect the other way counts as inactive or inconclusive. Potency is the fitted concentration of half-maximal effect.
SMILES,Sfp inh,G9a inh,PLK1 PBD block,HP1b binding inh,JMJD2A Tudor,BAZ2B block
CC(=O)Nc1scc(-c2ccccc2)[n+]1-c1ccc(C)cc1,-24%,50µM*,-3%,31%,-13%,u
CCc1cc(-c2[nH]ncc2-c2ccc([N+](=O)[O-])cc2)c(O)cc1OC,-23%,50µM*,-2%,u,50µM*,40µM*
O=S(=O)(Nc1c(O)ccc2ccccc12)c1cccc2ccccc12,x,x,27µM*,79µM*,79µM*,x
COc1ccccc1-c1oc2ccccc2c1C#CCCO,x,-40%[0.501 µM],3%,62%,u,50µM*
COC(=O)C1=C(C(=O)OC)C2(OC1c1ccccc1C)C(=O)c1ccccc1C2=O (configuration not stated),-29%,14µM*,-10%,17%,-13%,5%
Cc1cc(N2C(=O)C(O)=C(C(=O)c3ccco3)C2c2cccc(Cl)c2)no1 (configuration not stated),-13%,-11%[0.0925 µM],-18%,-1%[57 µM],-24%,u
CC(NC(=O)C1CCN(C(=O)N2CCOc3ccc(Cl)cc32)CC1)c1ccccc1 (configuration not stated),x,u,x,-33%,u,-38%
C=CCN=c1scc(-c2ccccc2)n1/N=C/c1ccccn1,-29%,u,-9%,28µM*,45µM*,28µM*
COc1ccc(NC(C)C(=O)Nc2cc(C(F)(F)F)ccc2N2CCOCC2)c(OC)c1 (configuration not stated),15%,u,-14%,u,45µM*,32µM*
Cc1ccccc1C(=O)N/N=C/c1ccccn1,71µM*,-3%,-2%,5%,u,4%
CCCCN(C)C/C(O)=C(\C#N)c1nc(-c2ccccc2)cs1,-23%,40µM*,-15%,-3%,u,u
O=C(CCNC(=O)c1ccco1)Nc1ccc(F)c(Cl)c1,14%,-15%,-6%,-3%,-1%,-29%
CC(=O)Nc1ccc(C(=O)N2CCCc3ccccc32)cc1,11%,67%,-3%,17%,4%,-22%
Cc1ccc2nc(-c3cccc(S(=O)(=O)N4CC(C)OC(C)C4)c3)cn2c1 (configuration not stated),11%,-13%,19µM*,16%,u,-37%
Cc1ccc(NCCc2ccc(C)nc2)cc1,11%,50µM*,-7%,-8%,-34%,-19%
CCC1CCCCN1S(=O)(=O)c1ccc(C(=O)Nc2sc3c(c2C(=O)NC)CCC3)cc1 (configuration not stated),x,3%[59 µM],x,6%[57 µM],-19%,2%
CN1C(=O)S/C(=C/c2cccn2-c2cccc(C(=O)O)c2)C1=O,3%,-30%,-14%,24%,-27%,u
CC(C)[C@H](NC(=O)OCc1ccccc1)C(=O)OCC(=O)NCc1ccco1,x,x,-17%,-17%,u,x
Cc1sc(N)nc1-c1ccc2c(c1)OCCO2,79µM*,35µM*,u,1%,-26%,-5%
COCc1cc(C)nc(OCC(=O)N/N=C/c2ccc(C)o2)c1C#N,4µM*,45µM*,1%,54%,-1%,12%
CCNc1c(NC(=O)c2cc(OCC)c(OCC)c(OCC)c2)c(=O)oc2ccccc12,x,-5%[59 µM],x,21%,2%,-11%
O=C(Nc1nnc(CCc2ccccc2)s1)C1CCN(C(=O)c2ccco2)CC1,x,x,x,12%,-18%,x
Cc1ccc(C(OCC(C)(C)C[N+](C)(C)C)c2ccccc2)cc1 (configuration not stated),45µM*,35%[59 µM],-11%,17%,22µM*,-10%
CC(=O)N[C@@H](C)c1nc2ccccc2n1CCCN1CCN(c2nc(-c3ccc(C)cc3)cs2)CC1,-15%,45µM*,-9%,-17%,u,u
CC(=O)c1ccc2c(c1)C1C=CCC1C(c1cc3c(cc1Br)OCO3)N2 (configuration not stated),x,25%[2.33 µM],-18%,10%,-31%,-32%
SMILES,Sfp inh,G9a inh,PLK1 PBD block,HP1b binding inh,JMJD2A Tudor,BAZ2B block
CCc1nn(CC(=O)NC(C)CCc2ccccc2)c(=O)c2cc3c(OC)cccc3n12 (configuration not stated),x,26%[59 µM],x,21%,7%,2%
Cc1cccc(C)c1NC(=O)C1c2ccccc2OCC(=O)N1Cc1ccc2c(c1)OCO2 (configuration not stated),x,x,-4%,x,x,x
COc1ccc(NC(C)=O)cc1NC(C)C(=O)Nc1ccccc1F (configuration not stated),-14%,u,2%,14%,-19%,-2%
Cc1ccccc1N=CC1=C(O)c2ccccc2C1=O,-1%,45µM*,-4%,-18%,-35%,-37%
Brc1ccc(CN2CCN(c3ccccc3)CC2)o1,-25%,u,7%,u,3.2µM*,56µM*
COCc1cc(C)nc(N2CCN(c3ccccc3)CC2)c1C#N,-1%,0%[12.7 µM],-4%,73%,3%,18%
CCOc1cc(C(C(=O)NCC2CCCO2)N(C(=O)Cn2nnc3ccccc32)c2ccc(NC(C)=O)cc2)ccc1O (configuration not stated),5%,45µM*,1%,37%,4%,-6%
NC(=O)NOCc1ccc(F)cc1Cl,-7%,8%,-1%,46%,-8%,2%
CCc1c(C)sc(NC(=S)N2CC(C)OC(C)C2)c1C(=O)OC (configuration not stated),u,-7%,1%,27%,-11%,1%
COC(=O)CSc1nc2cc(OC)ccc2n1C,-6%,71µM*,-5%,24%,-9%,-26%
Cc1ccccc1C(=O)Nc1ccccc1N1CCCCC1,-6%,277%,-4%,154%,71%,61%
COc1ccc(/C=N/NC(=O)c2ccc(O)cc2O)cc1CSc1ccccn1,-8%,50µM*,-24%,u,u,56µM*
COc1ccc2c(c1)c1ccccc1n2C,19%,9%[59 µM],-10%,77%,9%,35%
COc1cc(-c2nc(S(=O)(=O)c3ccc(Br)cc3)c(N3CCOCC3)o2)cc(OC)c1OC,x,-28%[59 µM],x,1%[57 µM],u,-35%
S=C(Nc1cccnc1)NC1CCCC1,-5%,16µM*,u,-14%,-24%,3%
CC(=O)Oc1cccc(C)c1,-12%,23%[59 µM],x,x,x,x
Clc1ccccc1-c1nc(/C=N/N2CCOCC2)c2ccccn12,89µM*,28µM*,24µM*,u,u,x
COc1ccc2nc(N(CCN(C)C)C(=O)/C=C/c3cccs3)sc2c1,-3%,14µM*,0%,29%,-27%,x

# From PubChem BioAssay
